Several values for one entry are separate records, joined by “and”; a condition that tells them apart may be missing. Equal entries are not always repeated. Activity calls are given as the source filed them.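 How the source made its calls, unless noted: active means thallium flux through the channel raised or lowered by more than 3 SD from vehicle-only wells, actives on both sides; inactive means the rest.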
Columns and labels:
[1] = liver-stage malaria parasite growth inhibition, primary screen, cell-based, HepG2, luciferase luminescence, HepG2 viability (AID 624349; in the data active means parasite load remaining mostly below about 12%, no sharp cut-off; inactive means mostly above about 10%;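 further: 100% = mean of DMSO negative control wells on the same plate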); settings: P. berghei liver stage in HepG2, luciferase luminescence, concentration not given here; parasite load remaining: stronger effect = lower value; viability: measured here: HepG2 viability without parasites
[2] = Cy5 fluorescence interference with SSB-bound oligo, artefact control for HCV NS3 helicase inhibitor project, biochemical, NIH Clinical Collection, E. coli SSB (AID 743268; call rule not given here)
[3] = system: Hepatitis C virus NS3 helicase; assay: HCV NS3 helicase inhibitors, primary screen, biochemical, fluorescence polarization, NIH Clinical Collection (AID 743270; call rule not given here); settings: NS3 helicase binding to Cy5-dT15 DNA, stronger effect = higher value, concentration not given here
[4] = biological target: Single-stranded DNA-binding protein (Escherichia coli (strain K12)) (UniProt P0AGE0); assay: E. coli SSB displacement from DNA, counter-screen for HCV NS3 helicase inhibitor project, biochemical, fluorescence polarization, NIH Clinical Collection (AID 743271; in the data active means inhibition above about 28%); settings: stronger effect = higher value, concentration not given here
[5] = fluorescence interference in NS3h assay format, artefact control for HCV NS3 helicase inhibitor project, biochemical, NIH Clinical Collection (AID 743272; call rule not given here;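 further: HCV NS3 helicase with a Cy5 labelled single stranded DNA probe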); settings: fluorescence interference counterscreen, stronger effect = lower value
[6] = modulation of C. elegans fzo-1 (AID 1259413; call rule not given here;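 further: fzo-1 mutant C. elegans worms in liquid wells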); settings: C. elegans fzo-1 modulator screen, mean read-out; stronger effect = higher value
[7] = differential killing of epithelial or mesenchymal cells, primary screen, imaging, PC-3E GFP, TEM4-18 mCherry, co-culture (AID 1345086;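 active means compounds killing one labelled cell type while sparing the other, by normalised counts and ratio limits, not self-fluorescent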;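 on all read-outs here: cells exposed to compound for 72 h before imaging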;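 on red/green cell ratio (normalised): normalised mesenchymal count divided by normalised epithelial count so high means epithelial killing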); settings: imaging cell counts, at 1 µM; for red/green cell ratio (normalised): actives lie on both sides, counts scaled to control wells, 1 = unselective
[8] = sensitizers of A549 cells to miR-34 induction, primary screen, imaging, A549 dox-inducible miR-34, nuclei and caspase counts (AID 1347080;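 active means compounds whose cell count with miR-34 switched on is under 0.7 times the count with it off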); settings: A549 miR-34 inducible, Hoechst nuclei count, 48 h
[9] = survival rescue of mitochondrial mutant cells in low glucose, primary screen, MELAS cybrids, Rieske KO mouse fibroblasts, CellTiter-Glo (AID 1508586;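 active means mean z-score across replicates of 1.96 or higher in either the MELAS or the Rieske mutant cell line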;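 further: z relative to plate mean and SD of compound and empty wells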)
F380Y = assay: modulators of BK channel variants, profiling panel, selectivity assay, cell-based, U2OS BacMam, thallium flux, beta subunits (AID 1259406); settings: at 30 µM;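 further: initial slope of Thallos dye fluorescence rise after thallium is added; log ratio against the mean of 0.3% DMSO vehicle wells on the same plate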
F380Y/beta1 = assay: as above; settings: at 30 µM
F380Y/beta2Delta = assay: as above; settings: at 30 µM
F380Y/beta4 = assay: as above; settings: at 30 µM
[10] = biological target: Calcium-activated potassium channel subunit alpha-1 (Homo sapiens) + Leucine-rich repeat-containing protein 26 (Homo sapiens) (UniProt Q12791+Q2I0M4); assay: as above; settings: F380Y/Slo1WT/gamma1, at 30 µM
Chain of Calcium-activated potassium channel subunit alpha-1 (Homo sapiens) + Leucine-rich repeat-containing protein 26 (Homo sapiens) (Q2I0M4 whole entry, looked up, one chain of several): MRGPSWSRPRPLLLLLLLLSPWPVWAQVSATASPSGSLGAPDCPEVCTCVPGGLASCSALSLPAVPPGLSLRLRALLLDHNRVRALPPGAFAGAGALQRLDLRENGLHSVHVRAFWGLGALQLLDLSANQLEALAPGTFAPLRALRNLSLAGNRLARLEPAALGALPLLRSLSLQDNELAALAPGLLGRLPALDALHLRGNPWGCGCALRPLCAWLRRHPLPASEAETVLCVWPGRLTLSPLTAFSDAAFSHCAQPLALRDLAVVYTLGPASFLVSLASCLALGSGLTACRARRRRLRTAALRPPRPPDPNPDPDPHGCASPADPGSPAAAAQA

R275C = assay: as above; settings: at 30 µM
R275C/beta1 = assay: as above; settings: at 30 µM
R275C/beta2Delta = assay: as above; settings: at 30 µM
R275C/beta4 = assay: as above; settings: at 30 µM
R275C/Slo1WT/beta2 = assay: as above; settings: at 30 µM
[11] = measured here: epithelial PC-3E GFP cell survival
[12] = measured here: mesenchymal TEM4-18 mCherry cell survival
[13] = stronger effect = lower value, cell number ratio, induced over uninduced
[14] = measured here: relative caspase fold change +Dox/-Dox
[15] = measured here: total cells with miR-34 induction, stronger effect = lower value
[16] = measured here: total cells without miR-34 induction
[17] = MELAS cybrid survival, CellTiter-Glo 48 h, stronger effect = higher value
[18] = Rieske KO mouse fibroblast survival, CellTiter-Glo 72 h

C/C(=C\C(=O)OCCCCCCCCC(=O)O)C[C@@H]1OC[C@H](C[C@@H]2O[C@H]2[C@@H](C)[C@H](C)O)[C@@H](O)[C@H]1O
inactive: parasite load remaining [1] 65% | fluorescence ratio [2] 1.04 | inhibition [3] -4.09% | inhibition [4] -5.05% | fluorescence ratio [5] 1.03 | mean signal [6] 235 | red/green cell ratio (normalised) [7] 1 | fold change [8, 13] 0.967 | z-score [9, 17] -3.53 | log fold change Tl+ flux (F380Y) 0.0421 | log fold change Tl+ flux (F380Y/beta1) -0.0188 | log fold change Tl+ flux (F380Y/beta2Delta) 0.0619 | log fold change Tl+ flux (F380Y/beta4) 0.0116 | log fold change Tl+ flux [10] 0.0402 | log fold change Tl+ flux (R275C) -0.0142 | log fold change Tl+ flux (R275C/beta1) -0.0156 | log fold change Tl+ flux (R275C/beta2Delta) -0.0137 | log fold change Tl+ flux (R275C/beta4) 0.0262 | log fold change Tl+ flux (R275C/Slo1WT/beta2) -0.00127
1.08: normalised cell number [7, 11] | normalised cell number [7, 12]
0.766: fold change [8, 14]
7890: cell count [8, 15]
-3.7: z-score [9, 18]
116%: viability [1]
8160: cell count [8, 16]

COc1c(N2C[C@@H]3CCCN[C@@H]3C2)c(F)cc2c(=O)c(C(=O)O)cn(C3CC3)c12
0.523 and -0.694: z-score [9, 18]
0.781: fold change [8, 14]
70.8%: viability [1]
7410: cell count [8, 16]
0.89: normalised cell number [7, 11]
7060: cell count [8, 15]
0.99: normalised cell number [7, 12]
inactive: parasite load remaining [1] 52.8% | mean signal [6] 299 | red/green cell ratio (normalised) [7] 1.11 | fold change [8, 13] 0.953 | z-score [9, 17] -0.444 and -0.324 | log fold change Tl+ flux (F380Y) 0.00312 | log fold change Tl+ flux (F380Y/beta1) -0.0479 | log fold change Tl+ flux (F380Y/beta2Delta) 0.0707 | log fold change Tl+ flux (F380Y/beta4) 0.0364 | log fold change Tl+ flux [10] 0.0216 | log fold change Tl+ flux (R275C) -0.02 | log fold change Tl+ flux (R275C/beta1) -0.0156 | log fold change Tl+ flux (R275C/beta2Delta) 0.0202 | log fold change Tl+ flux (R275C/beta4) 0.0129 | log fold change Tl+ flux (R275C/Slo1WT/beta2) 0.0157

CSc1nc2cc(Oc3cccc(Cl)c3Cl)c(Cl)cc2[nH]1
6080 and 8080: cell count [8, 16]
1.26: normalised cell number [7, 11]
inactive: parasite load remaining [1] 14.4% | fluorescence ratio [2] 0.98 | inhibition [3] 5.94% | inhibition [4] 3.75% | fluorescence ratio [5] 0.96 | mean signal [6] 206 | red/green cell ratio (normalised) [7] 0.82 | fold change [8, 13] 0.963 and 0.988 | z-score [9, 17] -0.167 and -0.17 | log fold change Tl+ flux (F380Y) -0.0619 | log fold change Tl+ flux (F380Y/beta1) 0.0498 | log fold change Tl+ flux (F380Y/beta2Delta) -0.03 | log fold change Tl+ flux (F380Y/beta4) 0.0138 | log fold change Tl+ flux [10] -0.000443 | log fold change Tl+ flux (R275C) 0.0179 | log fold change Tl+ flux (R275C/beta4) 0.0585 | log fold change Tl+ flux (R275C/Slo1WT/beta2) 0.0178
1.31 and 0.403: fold change [8, 14]
5860 and 7990: cell count [8, 15]
-0.137 and -0.629: z-score [9, 18]
78.3%: viability [1]
active: log fold change Tl+ flux (R275C/beta1) 0.416 | log fold change Tl+ flux (R275C/beta2Delta) 0.248
1.03: normalised cell number [7, 12]
